Test results published in the supplement of paper PMC6897291.
Structures can show the parent of a compound that is named as a salt.

Columns and labels:
U-2932 [1] = assay: growth inhibition by drug alone (1 - RLU/untreated control) (fraction); higher = stronger inhibition; settings: 177Lu-lilotomab satetraxetan 0 ug/ml
How it was run: (§1)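 Growth inhibition was calculated from RealTime-Glo RLU against untreated no-drug wells. Values equal 1 − RLU/mean of 48 untreated no-drug wells per plate, read daily from day 3 after 1 h at 37°C. RIVA and U-2932 cells, with or without 18 h pretreatment by a radiolabelled anti-CD37 antibody conjugate (~600 MBq/mg; 0.5 µg/ml RIVA, 1 µg/ml U-2932), were washed and plated at 3,000 cells/well on compound-printed plates at 10/100 nM (RIVA) or 10/1,000 nM (U-2932).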

RIVA [2] = assay: as above; settings: 177Lu-lilotomab satetraxetan 0 ug/ml
How it was run: as §1

U-2932 [3] = assay: growth inhibition by drug plus 177Lu-lilotomab satetraxetan (1 - RLU/untreated control) (fraction); higher = stronger inhibition; settings: 177Lu-lilotomab satetraxetan 1 ug/ml
How it was run: as §1

RIVA [4] = assay: as above; settings: 177Lu-lilotomab satetraxetan 0.5 ug/ml
How it was run: as §1

Structure (SMILES) | growth inhibition by drug alone (U-2932 [1]; 10 nM, time (day): 3) | growth inhibition by drug alone (U-2932 [1]; 10 nM, time (day): 4) | growth inhibition by drug alone (U-2932 [1]; 10 nM, time (day): 5) | growth inhibition by drug alone (U-2932 [1]; 10 nM, time (day): 6) | growth inhibition by drug alone (U-2932 [1]; 1000 nM, time (day): 3) | growth inhibition by drug alone (U-2932 [1]; 1000 nM, time (day): 4) | growth inhibition by drug alone (U-2932 [1]; 1000 nM, time (day): 5) | growth inhibition by drug alone (U-2932 [1]; 1000 nM, time (day): 6) | growth inhibition by drug alone (RIVA [2]; 10 nM, time (day): 3) | growth inhibition by drug alone (RIVA [2]; 10 nM, time (day): 4) | growth inhibition by drug alone (RIVA [2]; 10 nM, time (day): 5) | growth inhibition by drug alone (RIVA [2]; 10 nM, time (day): 6) | growth inhibition by drug alone (RIVA [2]; 100 nM, time (day): 3) | growth inhibition by drug alone (RIVA [2]; 100 nM, time (day): 4) | growth inhibition by drug alone (RIVA [2]; 100 nM, time (day): 5) | growth inhibition by drug alone (RIVA [2]; 100 nM, time (day): 6) | growth inhibition by drug plus 177Lu-lilotomab satetraxetan (U-2932 [3]; 10 nM, time (day): 3) | growth inhibition by drug plus 177Lu-lilotomab satetraxetan (U-2932 [3]; 10 nM, time (day): 4) | growth inhibition by drug plus 177Lu-lilotomab satetraxetan (U-2932 [3]; 10 nM, time (day): 5) | growth inhibition by drug plus 177Lu-lilotomab satetraxetan (U-2932 [3]; 10 nM, time (day): 6) | growth inhibition by drug plus 177Lu-lilotomab satetraxetan (U-2932 [3]; 1000 nM, time (day): 3) | growth inhibition by drug plus 177Lu-lilotomab satetraxetan (U-2932 [3]; 1000 nM, time (day): 4) | growth inhibition by drug plus 177Lu-lilotomab satetraxetan (U-2932 [3]; 1000 nM, time (day): 5) | growth inhibition by drug plus 177Lu-lilotomab satetraxetan (U-2932 [3]; 1000 nM, time (day): 6) | growth inhibition by drug plus 177Lu-lilotomab satetraxetan (RIVA [4]; 10 nM, time (day): 3) | growth inhibition by drug plus 177Lu-lilotomab satetraxetan (RIVA [4]; 10 nM, time (day): 4) | growth inhibition by drug plus 177Lu-lilotomab satetraxetan (RIVA [4]; 10 nM, time (day): 5) | growth inhibition by drug plus 177Lu-lilotomab satetraxetan (RIVA [4]; 10 nM, time (day): 6) | growth inhibition by drug plus 177Lu-lilotomab satetraxetan (RIVA [4]; 100 nM, time (day): 3) | growth inhibition by drug plus 177Lu-lilotomab satetraxetan (RIVA [4]; 100 nM, time (day): 4) | growth inhibition by drug plus 177Lu-lilotomab satetraxetan (RIVA [4]; 100 nM, time (day): 5) | growth inhibition by drug plus 177Lu-lilotomab satetraxetan (RIVA [4]; 100 nM, time (day): 6)
CC[C@@H]1C(=O)N(C)c2cnc(Nc3ccc(C(=O)NC4CCN(C)CC4)cc3OC)nc2N1C1CCCC1 | 0.821 | 0.844 | 0.867 | 0.907 | 0.953 | 0.973 | 0.981 | 0.984 | 0.903 | 0.895 | 0.9 | 0.908 | 0.937 | 0.955 | 0.964 | 0.968 | 0.814 | 0.856 | 0.903 | 0.941 | 0.938 | 0.957 | 0.97 | 0.982 | 0.93 | 0.959 | 0.97 | 0.978 | 0.918 | 0.956 | 0.969 | 0.976
Cn1cc(-c2ccc3nnc(C(F)(F)c4ccc5ncccc5c4)n3n2)cn1 | -0.0908 | -0.108 | -0.0614 | -0.0112 | -0.151 | -0.112 | -0.0976 | 0.0327 | -0.216 | -0.252 | -0.259 | -0.266 | -0.157 | -0.252 | -0.203 | -0.226 | -0.0849 | -0.0323 | 0.0158 | 0.0612 | -0.131 | -0.0707 | -0.0177 | 0.142 | 0.285 | 0.449 | 0.457 | 0.453 | 0.342 | 0.401 | 0.428 | 0.429
C#Cc1cccc(Nc2ncnc3cc(OCCOC)c(OCCOC)cc23)c1 [Erlotinib HCl] | 0.33 | 0.251 | 0.131 | 0.0458 | 0.731 | 0.715 | 0.655 | 0.621 |  |  |  |  |  |  |  |  | 0.195 | 0.2 | 0.208 | 0.267 | 0.712 | 0.704 | 0.691 | 0.685 | 0.595 | 0.534 | 0.536 | 0.524 | 0.791 | 0.81 | 0.788 | 0.724
Cc1ccc([N+](=O)[O-])cc1S(=O)(=O)N(C)/N=C/c1cnc2ccc(Br)cn12 | 0.343 | 0.311 | 0.248 | 0.226 | 0.963 | 0.969 | 0.976 | 0.979 |  |  |  |  |  |  |  |  | 0.346 | 0.371 | 0.418 | 0.47 | 0.969 | 0.975 | 0.981 | 0.985 | 0.675 | 0.726 | 0.736 | 0.726 | 0.775 | 0.854 | 0.868 | 0.889
CC(=O)Nc1nc(C)c(-c2ccc(Cl)c(S(=O)(=O)NCCO)c2)s1 | 0.075 | 0.0569 | 0.00221 | -0.159 | 0.302 | 0.29 | 0.248 | 0.307 |  |  |  |  |  |  |  |  | -0.0326 | 0.00318 | 0.0521 | 0.103 | 0.423 | 0.467 | 0.424 | 0.489 | 0.348 | 0.493 | 0.527 | 0.549 | 0.317 | 0.471 | 0.448 | 0.434
CCn1c(-c2nonc2N)nc2cnc(Oc3cccc(NC(=O)c4ccc(OCCN5CCOCC5)cc4)c3)cc21 | -0.134 | -0.155 | -0.145 | -0.41 | 0.0463 | 0.0519 | 0.129 | 0.357 | -0.232 | -0.237 | -0.286 | -0.351 | -0.202 | -0.237 | -0.215 | -0.241 | -0.198 | -0.145 | -0.0619 | 0.0328 | 0.279 | 0.292 | 0.374 | 0.603 | 0.46 | 0.522 | 0.558 | 0.578 | 0.439 | 0.515 | 0.547 | 0.569
Cc1cc(Nc2cc(N3CCN(C)CC3)nc(/C=C/c3ccccc3)n2)n[nH]1 | -0.0691 | -0.0558 | -0.0606 | -0.0133 | 0.102 | 0.0113 | 0.0189 | 0.221 |  |  |  |  |  |  |  |  | -0.149 | -0.0973 | -0.0755 | -0.0149 | 0.048 | 0.00467 | 0.0776 | 0.323 | 0.336 | 0.485 | 0.509 | 0.521 | 0.23 | 0.353 | 0.36 | 0.357
O=C(O)C(=O)O.[NH-]C1CCCCC1[NH-].[Pt+2] (stereo not given) [Oxaliplatin (Eloxatin)] | 0.138 | 0.113 | -0.0491 | -0.0738 | 0.613 | 0.565 | 0.489 | 0.46 |  |  |  |  |  |  |  |  | 0.123 | 0.163 | 0.223 | 0.284 | 0.675 | 0.638 | 0.604 | 0.608 | 0.6 | 0.598 | 0.621 | 0.626 | 0.453 | 0.516 | 0.534 | 0.531
Cc1cc(Nc2cc(N3CCN(C)CC3)nc(Sc3ccc(NC(=O)C4CC4)cc3)n2)n[nH]1 [VX-680 (MK-0457, Tozasertib)] | 0.0135 | -0.0133 | -0.0455 | -0.102 | 0.116 | 0.0957 | 0.0508 | 0.219 |  |  |  |  |  |  |  |  | -0.00926 | 0.0675 | 0.118 | 0.172 | 0.272 | 0.279 | 0.311 | 0.494 | 0.594 | 0.628 | 0.652 | 0.658 | 0.458 | 0.547 | 0.616 | 0.727
